# According to PubChem BioAssay (NCATS):
# “And” between values parts separate entries of the source, which are not always exact repeats. Identical values can stand only once. Results filed as inconclusive are left out. Values without a mark were called inactive. The source made the active and inactive calls. Unless noted, calls come from the whole dose curve.
# Legend:
# [1] = AP1 Signaling Pathway (AID 357; active = well fitted curve in either direction with a large enough effect, not every such curve was filed as active;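 note: ME-180 reporter cells stimulated with EGF at its EC50 level; % is set by controls: 0 for no effect and ±100 for the full control effect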); settings: ME-180 AP-1-bla reporter, EGF-induced, beta-lactamase ratio, 5 h; series mostly up to 17.2 µM
# Procedure, shortened: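 In this screen, ME-180 cells in Opti-MEM with 0.5% dialyzed FBS received EC50 EGF and compound titrations for 5 h. AP-1 reporter beta-lactamase was detected via CCF4 ratio, giving AC50 for positive and negative modulators.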
# [2] = Stat Signaling Pathway (AID 446; active = well fitted curve in either direction with a large enough effect, not every such curve was filed as active;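 note: ME-180 cervical cancer cells given 40 pM IL-6 alongside compound; SIE-controlled beta-lactamase reporter measured as 460/530 nm FRET emission ratio; % is set by controls: 0 for no effect and ±100 for the full control effect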); settings: ME-180 (cervical carcinoma) SIE beta-lactamase reporter, IL-6 stimulated, 5 h; series mostly up to 17.2 µM
# Procedure, shortened: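 FRET read-out (405 nm excitation, 460/530 nm emission) of a beta-lactamase reporter under a STAT-inducible element in ME-180 cervical carcinoma cells. Cells with compound receive 40 pM IL-6 for 5 h. Values are normalised to AC90 stimulation and AC90 JAK-inhibitor controls.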
# [3] = molecular target: Cytochrome P450 1A2 (Homo sapiens) (UniProt P05177); assay: p450-cyp1a2 (AID 410); settings: recombinant CYP1A2, luciferin-ME demethylation, luminescence; series mostly up to 25.6 µM;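 note: -100% = full effect of reference inhibitor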
# Procedure, shortened: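 Read-out is luminescence from luciferin produced by CYP1A2 demethylation of Luciferin-ME (100uM, at Km). Detection reagent stopped the 60 min NADPH-dependent reaction; signals were normalized to 57 uM furafylline.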
# [4] = NFAT Signaling Pathway (AID 444; active = well fitted curve in either direction with a large enough effect, not every such curve was filed as active;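 note: carbachol stimulus at about its EC50 of 1 µM final; % is set by controls: 0 for no effect and ±100 for the full control effect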); settings: Jurkat NFAT-bla M1, carbachol, beta-lactamase ratio, 5 h
# Procedure, shortened: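 Jurkat cells carrying an NFAT-driven β-lactamase reporter and co-transfected muscarinic M1 receptor were treated with compound plus carbachol (1 uM final, an EC50 level) for 5 h at 37 °C. CCF4 loading followed for 1 h at RT; 460/530 nm ratio gave %activity.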
# [5] = Cell Viability - BJ (AID 421); settings: BJ fibroblast viability, qHTS;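 note: potency is the fitted concentration of half-maximal effect; cells exposed to compound for 40 hours at 37 °C before readout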
# Procedure, shortened: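 Cytotoxicity as drop in intracellular ATP (CellTiter-Glo, 20 min RT) after 40 hr compound exposure of BJ fibroblasts at 37 °C. Titrations scaled between DMSO and 100 uM tamoxifen, Hill-fitted for AC50.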
# [6] = Cell Viability - Hek293 (AID 427;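 active = compounds whose dose-response curve shows a full or clear partial loss of cell viability, called from curve shape rather than a numeric limit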;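 note: potency is the fitted concentration of half-maximal effect; cells exposed to compound for 40 hours at 37 °C before reading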); settings: qHTS
# Procedure, shortened: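 Luminescent ATP content (CellTiter-Glo, 20 min at room temperature) was measured after a 40 hr, 37 °C compound exposure of HEK293 cells. AC50 values came from Hill-equation fits of qHTS concentration-response data normalized to DMSO and 100 uM tamoxifen.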
# [7] = Cell Viability - HepG2 (AID 433); settings: qHTS;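 note: potency is the fitted concentration of half-maximal effect; potency for ATP loss meaning cytotoxicity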
# Procedure, shortened: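 Cytotoxicity is scored as loss of intracellular ATP in HepG2 cells exposed to compounds for 40 h. Concentration-response curves, normalized to DMSO and 100 uM tamoxifen, give AC50 values.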
# [8] = Cell Viability - MRC5 (AID 434); settings: MRC5 lung fibroblast viability, qHTS;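 note: potency is the fitted concentration of half-maximal effect; cells exposed to compound for 40 hours at 37 °C; potency reflects cytotoxicity seen as loss of intracellular ATP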
# Procedure, shortened: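 Decrease in intracellular ATP, quantified by luciferase light output, reflects compound toxicity toward MRC5 cells exposed for 40 hr in complete culture medium. Concentration-response curves, scaled between DMSO and 100 uM tamoxifen, gave AC50 values.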
# [9] = Cell Viability - SK-N-SH (AID 435); settings: SK-N-SH neuroblastoma cell viability qHTS;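 note: potency is the fitted concentration of half-maximal effect; compound exposure lasted 40 h at 37 °C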
# Procedure, shortened: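 Cells seeded at 1500 per well and incubated 5 hr at 37 °C. Compound added, then 40 hr at 37 °C. CellTiter-Glo added, 20 min at room temperature, luminescence read.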
# [10] = Cell Viability - Jurkat (AID 426;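 active = dose-dependent loss of cell ATP signal giving a full or clear fitted curve, ranked by lower potency value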;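 note: potency is the fitted concentration of half-maximal effect; cells exposed to compound for 40 hours at 37 °C before ATP read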); settings: qHTS
# Procedure, shortened: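 Cytotoxicity was scored as loss of cellular ATP, measured by luciferase-based luminescence, in Jurkat clone E6-1 cells after 40 h compound treatment; tamoxifen and doxorubicin served as positive controls.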
# Cytochrome P450 1A2 (Homo sapiens), sequence (P05177 whole entry, looked up): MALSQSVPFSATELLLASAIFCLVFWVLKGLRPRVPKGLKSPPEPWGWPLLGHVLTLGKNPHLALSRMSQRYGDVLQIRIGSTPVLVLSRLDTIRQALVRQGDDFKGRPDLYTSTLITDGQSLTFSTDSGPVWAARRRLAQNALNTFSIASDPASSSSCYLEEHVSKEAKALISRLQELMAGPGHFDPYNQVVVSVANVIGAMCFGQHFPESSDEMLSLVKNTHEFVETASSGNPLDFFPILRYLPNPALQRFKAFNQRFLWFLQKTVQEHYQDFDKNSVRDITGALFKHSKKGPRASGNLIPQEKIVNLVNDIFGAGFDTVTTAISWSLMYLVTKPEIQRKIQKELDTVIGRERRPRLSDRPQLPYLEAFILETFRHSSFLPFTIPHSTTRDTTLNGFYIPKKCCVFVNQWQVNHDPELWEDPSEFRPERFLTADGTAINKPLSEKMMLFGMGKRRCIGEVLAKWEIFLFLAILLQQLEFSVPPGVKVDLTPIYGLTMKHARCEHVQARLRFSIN
smiles,measurement,setting,value
COP(=O)(OC)C(O)C(Cl)(Cl)Cl (stereo not drawn),outcome,[1],inactive
same,outcome,[2],inactive
NC(=O)CN1CCCC1=O,outcome,[1],inactive
same,Potency,[3],inactive
same,"activity change, negative = inhibition",[4]; at 17.2 µM (top of the series),-0.917%
same,"activity change, negative = inhibition",[4]; at 38 µM (top of the series),1.7%
same,outcome,[2],inactive
C[C@H](N)[C@H](O)c1ccc(O)c(O)c1,outcome,[1],inactive
same,Potency,[3],inactive
same,"activity change, negative = inhibition",[4]; at 17.2 µM (top of the series),-6.73%
same,"activity change, negative = inhibition",[4]; at 38 µM (top of the series),1.06%
same,outcome,[2],inactive
CCC(=O)O[C@H]1CC[C@H]2[C@@H]3CCC4=CC(=O)CC[C@]4(C)[C@H]3CC[C@]12C,outcome,[1],inactive
same,Potency,[3],inactive
same,outcome,[2],inactive
CNC(=O)Oc1cccc2ccccc12,Potency,[5],> 92 µM
same,Potency,[6],> 92 µM
same,Potency,[7],> 92 µM
same,Potency,[8],> 92 µM
same,Potency,[9],> 92 µM
CCCCCCCCCCCC[N+](C)(C)CCOc1ccccc1,Potency,[5],13.7 µM (active)
same,Potency,[10],25.2 µM (active)
same,Potency,[6],29.6 µM (active)
same,Potency,[7],58.8 µM (active)
same,Potency,[8],14.5 µM (active)
same,Potency,[9],24.5 µM (active)
CC[n+]1c(-c2ccccc2)c2cc(N)ccc2c2ccc(N)cc21,Potency,[10],26.8 µM (active)
same,Potency,[8],> 92 µM
same,Potency,[9],> 92 µM
CN(C)C(=S)SSC(=S)N(C)C,Potency,[10],12.5 µM (active)
same,Potency,[6],14.5 µM (active)
same,Potency,[7],66.9 µM (active)
same,Potency,[8],13.2 µM (active)
same,Potency,[9],8.36 µM (active)
CN1[C@@H]2CC[C@H]1CC(OC(=O)c1cc(Cl)cc(Cl)c1)C2 (stereo partly drawn),outcome,[1],inactive
same,Potency,[3],inactive
same,outcome,[2],inactive
C[C@@H]1C[C@@H]([C@H](O)CC2CC(=O)NC(=O)C2)C(=O)[C@@H](C)C1,Potency,[5],> 92 µM
same,Potency,[10],301 nM (active) and 142 nM (active)
same,Potency,[6],129 nM (active) and 167 nM (active)
same,Potency,[7],> 92 µM
same,Potency,[8],> 92 µM
same,Potency,[9],> 92 µM
